High-throughput results (PubChem BioAssay)
NS1 function inh – inhibitors of influenza NS1 protein function; AID 2326; Potency, µM (titrated, usually from 46.1 µM), for the others: at the highest dose activity, positive = more growth; 270,000 tested, 0.4% active; calls by dose curve; further: actives are rising curves; nearly all actives have a fitted effect of over 50% in size
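Compounds were scored for reversing the slow growth caused by influenza A NS1 in S. cerevisiae, measured by optical density at 600 nm. Assay medium contained 2% galactose at pH 6.0; NS1-free yeast of the same strain were the positive control.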
Pf growth 48h – P. falciparum growth inhibition at 48 hours (one generation); AID 504832; 310,000 tested, 5.9% active; Potency, µM (series often up to 28.7 µM), without a hit: at the highest dose activity change, negative = inhibition, hits mostly inhibitors; P. falciparum luciferase growth in erythrocytes, 48 h; further: on the % scale 0 is the no-effect control and ±100 the full control effect
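Compounds are pin-transferred into medium, infected erythrocytes (2% hematocrit, 0.1% parasitemia final) are added, and plates sit one parasite generation at 37 C in 5% CO2. Detection reagent is then added and luminescence measured.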
HCV inh – HCV inhibition. Huh7.5.1 HCVcc-Cre infection, luciferase reporter, 44 h. Potency, µM (top dose mostly 41.8 µM), inactives show at the top dose activity change, negative = inhibition, usual class: inhibitors. 340,000 tested, 3.4% active; further: on the % scale 0 is the no-effect control and ±100 the full control effect
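Seed cells (1,000/well) for 4 h; treat with compound and infect with HCVcc-Cre, moi about 0.5. Incubate 44 h, then detect luciferase activity.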
AMA1-RON2 inh – AMA1-RON2 (P. falciparum) interaction inhibition. AlphaScreen AMA1-biotinylated RON2 peptide binding. Potency, µM (series often up to 58.2 µM), without a hit: top-dose activity change, negative = inhibition, usual class: inhibitors. 360,000 tested, 0.2% active. AID 720542;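 further: 0% = vehicle wells and -100% = peptide control; nearly all actives have a fitted effect of over 45% in size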
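AMA1 (3D7) with his tag at 25 nM final met compounds first, then biotinylated RON2 peptide at 25 nM; detection used donor plus acceptor beads, 10 µg/mL apiece, read by AlphaScreen after 30 min at room temperature.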
SARS PLpro yeast – inhibitors of SARS-CoV papain-like protease in yeast. S. cerevisiae expressing SARS-CoV PLpro, growth rescue. Potency, µM (highest dose often 32.9 µM), inactives show at the highest dose activity, positive = growth rescue, hits mostly activators. 330,000 tested, 0.19% active. AID 485353; calls by dose curve; further: 0% is about no effect; nearly all actives have a fitted effect of over 55% in size
Pf growth 96h – P. falciparum growth inhibition at 96 hour, primary screen for plastid delayed-death inhibitors; P. falciparum luciferase reporter growth, 96 h; Potency, µM (series often up to 28.7 µM), for the others: at the highest dose activity change, negative = inhibition, most hits filed as inhibitors; 320,000 tested, 6.9% active; AID 504834; further: on the % scale 0 is the no-effect control and ±100 the full control effect
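Two parasite generations (96 h, 37 C, 5% CO2) of compound exposure in infected erythrocytes (0.05% parasitemia, 2% hematocrit). Luciferase-reporter P. falciparum; decreased luminescence indicates inhibited growth, aimed at apicoplast-acting delayed death.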
An asterisk follows results filed as active; ? = inconclusive; . = no result shown; [ ] = remark or other dose. Shown are actives, neighbours in structure and some others; about 12% of the full set was active somewhere. Unless noted, the call rests on the fitted dose curve; in most records, active means well fitted curve in the direction sought with a large enough effect; inconclusive means small, poorly fitted or top-dose-only effect, or another doubt; inactive means no such curve, though single readings can be large; an effect the other way counts as inactive or inconclusive. Potency means the concentration at half of the fitted maximal effect.

SMILES | NS1 function inh | Pf growth 48h | HCV inh | AMA1-RON2 inh | SARS PLpro yeast | Pf growth 96h
CCOCCCNCc1cccc(OCc2ccc(F)cc2)c1 | -9.6% | ? | ? | -13.6% | 0.6% | 11.7µM*
CCCCOc1ccc(CC(=O)NO)cc1 | -30.5% | 0.415µM* | ? | 27.6% | 12.4% | 0.233µM*
Cc1ccc(OCCNC(=O)Cc2ccc(S(=O)(=O)N3CCOCC3)s2)cc1 | 10.5% | ? | -23.0% | 2.7% | 7.0% | -73.6%
C=CCc1ccc(OCCCNC2CCCC2)c(OC)c1 | . | . | ? | -14.0% | . | .
Cc1ccc([N+](=O)[O-])cc1S(=O)(=O)n1ccnc1C | -1.9% | 5.22µM* | -2.8% | 7.2% | 0.2% | 1.9%
COc1ccc(NC(=O)/C(=C\c2cccnc2)NC(=O)c2cccs2)cc1 | -3.3% | -8.2% | 12.5% | -4.6% | 8.3% | 25.2%
C[N+]1=C2CCCCCN2C(O)(c2ccccc2)C1 (stereo unspecified) | -1.1% | 16.3% | 26.7% | 6.0% | 2.2% | 8.28µM*
C=C1[C@@H](O)[C@@H]2O[C@]3(CC[C@H](/C=C/[C@@H](C)[C@@H]4CC(C)=CC5(O[C@H](C[C@@](C)(O)C(=O)OC)CC[C@H]5O)O4)O3)CC[C@H]2O[C@@H]1[C@@H](O)C[C@H](C)[C@H]1OC2(CCCCO2)CC[C@H]1C (stereo partly specified) | . | . | 0.562µM* | 4.2% | -5.0% | .
O=S(=O)(c1ccc(SCCOc2ccc(Cl)cc2)nc1)N1CCCC1 | . | 13.1µM* | ? | 34.3% | -1.0% | ?
Cc1ccc(OCc2nnc(SCC(=O)c3ccccc3)n2-c2ccccc2)cc1 | 15.2% | 13.1µM* | ? | 0.0% | -2.6% | -60.2%
CC(C)N1CCc2c(sc(NC(=O)Cc3ccccc3)c2C(N)=O)C1 | -4.6% | ? | -17.4% | -0.4% | -5.7% | ?
O=C(CCN1CCN(c2ccccc2)CC1)N/N=C/c1ccc([N+](=O)[O-])o1 | . | ? | ? | 0.2% | 1.2% | 10.4µM*
CCOc1ccc(S(=O)(=O)N2CCOCC2)cc1NC(=O)CN1C(=O)NC(CC)(c2ccccc2)C1=O (stereo unspecified) | -5.3% | 11.7µM* | -29.1% | 6.8% | -6.2% | ?
O=C(c1ccsc1)N1CCCC(N2CCN(c3cccc(C(F)(F)F)c3)CC2)C1 (stereo unspecified) | -11.1% | 0.1% | -7.2% | -1.0% | -2.5% | -9.1%
N#CCCSC(=S)[C@H]1CCCC1=N | 1.8% | . | . | . | . | .
Fc1ccc2nncc(SCc3ccccc3Cl)c2c1 | . | . | 5.4% | 0.0% | . | .
C/C(=N\NC(=S)Nc1c(C)cccc1C)c1ccc(O)cc1 | -4.0% | -23.7% | -28.0% | 71.7% | -0.6% | 0.0%
COc1ccc(Oc2c(C(F)(F)F)oc3cc(OCC(=O)O)ccc3c2=O)cc1 | 4.9% | 15.1% | 6.3% | -5.2% | -2.1% | 9.28µM*
CCCC(C)C(=O)Nc1nc(C)c(-c2csc(Nc3cc(OC)ccc3OC)n2)s1 (stereo unspecified) | 27.4% | 6.57µM* | ? | 0.0% | 1.7% | 9.28µM*
Cn1c(=O)n(Cc2ccccc2)c(=O)c2c1nc1n2CCCN1Cc1ccccc1 | -58.9% | ? | 16.5% | 2.4% | 6.1% | ?
CCc1nc(C)cn1S(=O)(=O)c1cc(C)c(OC)c(C)c1C | -9.6% | . | 2.82µM* | -4.1% | 1.0% | 4.4%
O=[N+]([O-])c1cnc(Sc2ccncn2)s1 | -71.3% | 30.9% | 7.08µM* | 33.5% | -5.8% | 0.0%
CCOc1ccc(NC(=O)CN(C)C(=O)CCCc2nc3ccccc3c(=O)[nH]2)cc1OCC | . | -11.9% | -2.2% | -7.1% | . | 20.0%
O=C1CC[C@](CCc2nc3ccccc3[nH]2)(c2ccccc2)C(=O)N1 | 0.0% | . | . | . | . | .
O=C(COC(=O)/C=C/c1ccc([N+](=O)[O-])cc1)NCC1CCCCC1 | . | . | 17.8% | -0.7%[11.6 µM] | 8.4% | .
SMILES | NS1 function inh | Pf growth 48h | HCV inh | AMA1-RON2 inh | SARS PLpro yeast | Pf growth 96h
CCCS(=O)(=O)NC(=O)C1(C)CCN(C(=O)c2snnc2C)C1 (stereo unspecified) | . | . | . | -9.1% | . | .
C[C@H](CN(C)C)C(=O)c1ccccc1C(=O)O | -1.0% | . | . | . | . | .
Cc1ccc(NS(=O)(=O)c2cc3c4c(c2)CC(=O)N4CCC3)cc1C | 17.0% | 10.4µM* | ? | -1.4% | 6.4% | -14.8%
O=C1C=C(c2ccc(CO)cc2)C[C@@H](c2ccc(F)cc2)C1 | . | . | . | 1.1% | . | .
CCc1nn(CCCC(=O)N2CCc3ccccc3C2)c(=O)c2cc3occc3n12 | -5.7% | ? | -15.1% | -12.7% | -5.6% | .
CCCCCCC(=O)N(O)C1CC(=O)N(c2ccc(Cl)cc2)C1=O (stereo unspecified) | -67.1% | 4.15µM* | -4.8% | -14.3% | -7.0% | 10.4µM*
C=CCn1c(C)cc(C2=NNC(=NCc3ccccc3)SC2)c1C | . | -19.5% | ? | 45.6% | 4.2% | 10.4µM*
O=C1C=C(c2cccc3c2sc2ccccc23)C[C@@H](c2ccc(Cl)cc2)C1 | . | -16.1% | 0.6% | 0.0% | 1.5% | 16.1%
COc1ccc(CCNC(=O)CC2C(=O)NCCN2CC(C)(C)C)cc1 (stereo unspecified) | 1.1% | -13.9% | 8.4% | -11.6% | -1.4% | -14.7%
CN(CC(=O)Nc1ccncc1)S(=O)(=O)c1ccc(Br)cc1 | 2.8% | . | -1.9% | 0.7% | 6.7% | ?
Cc1cc(OC(C)C(=O)NCc2cccnc2)c2c(C)c(Cc3ccccc3)c(=O)oc2c1 (stereo unspecified) | 3.0% | ? | 12.6µM* | 7.0% | -0.7% | ?
Cc1cc(C(=O)OCC(=O)N2CCC(C)CC2)c2ccccc2n1 | . | . | -11.4% | -7.1% | 2.0% | .
Cc1ccc(Cl)cc1N1CCN(C(=O)CCCn2c(=O)c3cccn3c3cccnc32)CC1 | -1.5% | ? | ? | 0.0% | ? | ?
COc1ccc(OC)c(C(=O)/C=C/c2ccccc2C(F)(F)F)c1 | -22.1% | ? | 10µM* | 6.2% | -9.7% | ?
NS(=O)(=O)c1ccc(Nc2nc(-c3cccnc3)cs2)cc1 | 9.5% | -9.3% | 12.6µM* | -14.3% | -7.8% | -13.2%
O=C(CSc1ccc(-c2cccnc2)nn1)Nc1ccccc1C(F)(F)F | -5.8% | -14.5% | -21.5% | -7.7% | -3.3% | 10.4µM*
Cc1cccc(C)c1-n1ncc(C(=O)NC2CCCC2)c1C1CCNCC1 | -4.4% | -9.2% | 2.1% | -12.0% | 1.2% | 7.9%
Cc1nc(SCC(=O)Nc2ccccc2Cl)c2c(C)c(C)sc2n1 | . | 5.22µM* | 6.9% | 122.1% | -3.4% | ?
COc1cccc(N2CC(O)=C(c3nc4ccccc4s3)C2=N)c1 | -3.2% | 4.8% | ? | 75.6% | 0.8% | -0.1%
